Experimental data published in ChEMBL document CHEMBL3988442, “University of Dundee, Small-Polar-MMV Screening Library” (2021).
About 13,000 (27%) of roughly 48,000 compounds showed an effect of 50% or more. The list shows a part of the results.

These molecules were tested on Wolbachia pipientis (assay: Anti-Wolbachia Cell-Based Screen). Details: 5 µM.
Format: functional
Design: scale not given: in the data most compounds retested in dose-response had high values

Row | Compound | Percent Effect [%]
1 | Cn1cc(CN2CCC3(CC2)CN(c2cccnc2)C(=O)CO3)cn1 | 89.07
2 | COc1cc2c(cc1-c1nc3c(cnn3C(C)C)[nH]1)OCO2 | 0.2831
3 | CC(C)c1nc(C2CCCN2CC(=O)Nc2nncs2)no1 (stereo unspecified) | -0.6487
4 | CC(=O)c1ccc(N2CCN(C(=O)NC(C)c3ccc(C)o3)CC2)cc1 (stereo unspecified) | -3.361
5 | CCNc1cc2c(nn1)CCN(C(=O)CCc1c(C)noc1Cl)C2 | 92.82
6 | CN(C)C(=O)COCc1nnc2n1CCN(Cc1ccoc1)C2.O=C(O)C(F)(F)F | -2.89
7 | Cc1cccc2c1nc(COCC(=O)O)n2-c1ccsc1 | 2.323
8 | CC(C(=O)NCc1ccc(-n2cncn2)nc1)n1ccnc1 (stereo unspecified) | -4.71
9 | CC(C)(C)C(=O)NCCC1CN(Cc2ccccc2F)CCO1 (stereo unspecified) | -7.627
10 | Cc1nn(CCO)cc1CN1CCCN(C2CCCC2)CC1 | 15.64
11 | Cc1nc(N2CCCC2)nc2c1CN(C(=O)NC(C)C)CC2 | 102.9
12 | O=C(c1csc(-c2cnccn2)n1)N1CCCC1Cn1cccn1 (stereo unspecified) | 125.1
13 | CC(C)(C)n1cc(C(=O)N2CCCN(Cc3cccs3)CC2)cn1 | -3.981
14 | CCN1CCN(C[C@@H]2CN(c3ncccc3F)C[C@@H]2CO)CC1 | 10.53
15 | Cc1cc(N2CCC3(CCC(=O)N(CC4CC4)C3)CC2)nc(N)n1 | -10.67
16 | COCCO[C@H]1CCN(Cc2ccoc2)[C@H]1Cc1cccnc1 | 85.57

Row | Compound | Percent Effect [%]
17 | Cc1cc2ccccc2n1CCC(=O)N1CCCCC1CCO (stereo unspecified) | -1.29
18 | CC(=O)Nc1nc(C(=O)NCCOc2ccccc2F)cs1 | -9.068
19 | CNC(=O)CCC(=O)N1CCOC(c2ccc3cc(OC)ccc3c2)C1 (stereo unspecified) | 9.004
20 | COc1cccc(-c2cc(C(=O)Nc3nc[nH]n3)[nH]n2)c1 | 131.8
21 | CC1=CC(C)(C)N(CN2C(=O)c3ccccc3C2=O)c2ccc(C)cc21 | -18.46
22 | O=C1N(c2ccccc2)Cc2nc(=O)[nH]n21 | 8.633
23 | COCCN1C(=O)[C@H]2CC[C@@H]1CN(c1nccc(C3CCCC3)n1)C2 | -7.608
24 | CC(C)Cc1nc(COc2ccc(N(C)C(N)=O)cc2)no1 | -36.1
25 | Cn1ccc(C(=O)NCc2ccc(CN3CCCCC3)cc2)cc1=O | 90.87
26 | Cn1cc(C(=O)N2CCOc3ccccc32)ccc1=O | -9.078
27 | CCC(=O)NCCCn1c(-c2cccnc2C)cc2cccnc21.Cl | 116.3
28 | Cc1ccc(CN(Cc2c[nH]cn2)C2CC(C)(C)NC(C)(C)C2)o1.O=C(O)CC(O)(CC(=O)O)C(=O)O | 1.098
29 | Cc1noc(C)c1S(=O)(=O)N1CCC(Oc2ccccn2)CC1 | 2.267
30 | COc1c(C2CCCN2C(=O)c2ccoc2C)c(C)nn1C (stereo unspecified) | -17.99
31 | CCOc1ccc(C(F)(F)F)cc1NCc1cc(C)on1 | -4.345
